Several values for one entry are separate records, joined by “and”; a condition that tells them apart may be missing. Identical values can stand only once. Records with an inconclusive call do not appear. Entries that show only a call come without a potency. More than one record can exist for a structure, and the calls need not agree. Activity calls are given as the source filed them. Calls follow the shape of the dose curve; as a rule, active = well fitted activation curve with a large enough effect in the repeat runs; inconclusive = weak or mixed curves; inactive = no such curve, though single readings can be large or run the other way. Residues, ends and D or L forms follow the SMILES beside them.
Potency is read from the fitted curve at half-maximal effect.

Chain of Nuclear receptor subfamily 1 group I member 2 (Homo sapiens) (O75469 whole entry, looked up): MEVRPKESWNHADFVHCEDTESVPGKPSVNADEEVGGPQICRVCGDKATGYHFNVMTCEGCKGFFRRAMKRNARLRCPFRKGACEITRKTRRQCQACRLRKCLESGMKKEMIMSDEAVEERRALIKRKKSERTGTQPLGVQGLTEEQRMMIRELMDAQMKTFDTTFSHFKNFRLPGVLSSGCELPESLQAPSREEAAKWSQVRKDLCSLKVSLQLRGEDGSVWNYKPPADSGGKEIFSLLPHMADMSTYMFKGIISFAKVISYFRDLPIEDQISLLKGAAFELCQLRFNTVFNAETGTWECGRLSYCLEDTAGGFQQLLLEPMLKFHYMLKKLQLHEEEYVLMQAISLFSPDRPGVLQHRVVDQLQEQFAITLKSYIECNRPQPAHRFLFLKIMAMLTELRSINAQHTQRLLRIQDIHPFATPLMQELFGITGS

The test concerns the target Nuclear receptor subfamily 1 group I member 2 (Homo sapiens) (UniProt O75469). The experiment in a line: Human pregnane X receptor (PXR) small molecule agonists, qHTS assay (AID 1346982). Also: nearly all actives have a fitted effect of over 35% in size. The conditions noted are these: PXR-Luc HepG2, CYP3A4 luciferase reporter, 24 h; series mostly up to 92.4 µM. The text has this: National Center for Advancing Translational Sciences [NCATS]
NIH Chemical Genomics Center [NCGC]
U.S. Environmental Protection Agency [EPA]
National Institutes of Environmental Health Sciences [NIEHS]
National Toxicology Program [NTP]
The human pregnane X receptor (hPXR) regulates the expression of several drug metabolizing enzymes and induction of these proteins is a major mechanism for developing drug resistance in cancer. One such key enzyme catalyzing the drug metabolism is cytochrome P450 3A4 (CYP3A4). Changes in CYP3A4 expression affect drug metabolism, thereby reducing the therapeutic efficacy and altering toxicological response to a drug and which finally causes adverse drug interaction. To screen Tox21 libraries for compounds that activate hPXR-mediated CYP3A4 gene expression, PXR-Luc HepG2 cells were used.
PXR-Luc HepG2 cells were dispensed at 2,000 per well in 5uL of assay medium containing 5% charcoal-stripped FBS into white solid bottom 1536-well plates (Corning Life Sciences, Corning, NY) using a Multidrop Combi (Thermo Scientific, Waltham, MA) dispenser. The assay plates were incubated at 37 C and 5% CO2 for 5hr, and then 23nL of compounds dissolved in DMSO and positive control were transferred using a Pintool station (Wako, San Diego, CA). The assay plates were incubated at 37C and 5% CO2 for 24hr. For luciferase read, 4uL of ONE-Glo reagent (Promega Corporation, Madison, WI) was added to each well of the assay plates using Flying Reagent Dispenser (FRD, Aurora Discovery, San Diego, CA) and incubated the assay plates at room temperature for 30min. The luminescence signal was quantified using a ViewLux plate reader (Perkin Elmer, Shelton, CT).
Turning to `Cn1c(=O)c2[nH]cnc2n(C)c1=O`, the Potency result was “inactive”.

Take `Nc1ccc(C(=O)O)cc1`: the Potency result was “inactive”.

For `CCCNC(=O)NS(=O)(=O)c1ccc(Cl)cc1`, the Potency entry was “inactive”.

Take `O=C1CN(/N=C/c2ccc([N+](=O)[O-])o2)C(=O)N1`: the Potency entry is “inactive”.

`N=C(N)c1ccc(OCCCCCOc2ccc(C(=N)N)cc2)cc1`: the Potency was 68.2 µM (active) and 32.8 µM (active) and inactive.

Turning to `O=C(O)CS`, the Potency result was “inactive”.

As for `O=C(O)CCCCCCCC(=O)O`, the Potency entry was “inactive”.

`Cc1cn([C@H]2C[C@H](N=[N+]=[N-])[C@@H](CO)O2)c(=O)[nH]c1=O`: the Potency result is “inactive”.

Take `COc1ccc2[nH]cc(CCNC(C)=O)c2c1`: the Potency is 62.1 µM (active).

Turning to `O=S(=O)(O)c1ccc2cc(O)ccc2c1`, the Potency entry was “inactive”.

Turning to `NNC(=O)c1ccncc1`, the Potency result is “inactive”.

`CCC1(c2ccccc2)C(=O)NCNC1=O`: the Potency entry is “inactive”.

For `COc1c2occc2cc2ccc(=O)oc12`, the Potency was 61.5 µM (active) and 48.6 µM (active).

For the molecule `Cc1noc(NS(=O)(=O)c2ccc(N)cc2)c1C`, the Potency entry was “inactive”.

Regarding `O=c1ccc2ccccc2o1`, the Potency entry is “inactive”.

For `CC(O)CO` (stereo not given), the Potency entry was “inactive”.

With `C[C@]12C=CC(=O)C=C1CC[C@@H]1[C@@H]2[C@@H](O)C[C@@]2(C)[C@H]1CC[C@]2(O)C(=O)CO`, the Potency entry was “inactive”.

Consider `CCCCC(CC)COC(=O)/C=C/c1ccc(OC)cc1` (stereo not given), for which the Potency entry was “inactive”.

In the case of `O=C(O)CCC(=O)O`, the Potency result is “inactive”.

For `CC(=O)OCC(COC(C)=O)OC(C)=O`, the Potency entry is “inactive and 4.33 µM (active)”.

For the molecule `C/C=C/c1ccc(OC)cc1`, the Potency entry was “inactive”.

Turning to `NC(N)=O`, the Potency was 9.16 µM (active) and inactive.

`COC(=O)[C@H](Cc1ccccc1)NC(=O)[C@@H](N)CC(=O)O` (H-Asp-Phe-OMe): the Potency entry was “inactive”.

As to `CCCCCCCCCCCCCCCC(=O)O`, the Potency result is “inactive”.

For the molecule `Nc1ccc(O)c(C(=O)O)c1`, the Potency result is “inactive”.

`NC(=O)c1ccccc1O`: the Potency entry was “inactive”.

With `CC(=O)NS(=O)(=O)c1ccc(N)cc1`, the Potency result is “inactive”.

In the case of `Nc1ccc(S(=O)(=O)c2ccc(N)cc2)cc1`, the Potency result was “inactive”.

Turning to `O=c1cc[nH]c(=S)[nH]1`, the Potency was 61.5 µM (active) and inactive.

`Oc1ccc(/C=C/c2cc(O)cc(O)c2)cc1`: the Potency was 61.7 µM (active) and 30.6 µM (active) and 29.8 µM (active).

Turning to `C1N2CN3CN1CN(C2)C3`, the Potency result was “inactive”.

Take `O=C1NC(=O)c2ccccc21`: the Potency entry was “inactive and 31.4 µM (active)”.

As to `CC1(C)[C@@H]2CC[C@@]1(C)C(=O)C2`, the Potency result is “inactive”.

`O=C(c1ccccc1)C(O)c1ccccc1` (stereo not given): the Potency entry was “inactive”.

Regarding `CC(C)(Oc1ccc(C2CC2(Cl)Cl)cc1)C(=O)O` (stereo not given), the Potency result was “inactive”.

Take `NS(=O)(=O)c1cc(C(=O)O)c(NCc2ccco2)cc1Cl`: the Potency entry was “inactive”.

Turning to `NC(N)=NC(=O)c1nc(Cl)c(N)nc1N`, the Potency is 69 µM (active) and 50.4 µM (active) and inactive.

In the case of `OC(Cn1cncn1)(Cn1cncn1)c1ccc(F)cc1F`, the Potency result is “inactive”.

Turning to `c1ccc2[nH]ccc2c1`, the Potency result was “inactive”.

Consider `O=C(O)c1cc(N=Nc2ccc(S(=O)(=O)Nc3ccccn3)cc2)ccc1O`, for which the Potency result is “inactive”.

For the origin of these results see PubChem BioAssay (Tox21).
